Screens as filed in PubChem.
Rows were chosen to be rich in hits. Some 2.9% of all compounds tested hit in one or more screens of this group.
NadD block = blocks S. aureus nicotinate mononucleotide adenylyltransferase; 360,000 compounds, 0.78% hits; purified NadD enzyme, colorimetric absorbance read-out; inhibition, % at 20 µM; in the data active = inhibition above about 26%
H9c2 protect = protects H9c2 cardiomyocytes from peroxide injury; AID 588492; protection from H2O2 cell death, % at 20 µM; H2O2 injury protection, ATPLite, 2 h; 360,000 compounds, 0.63% hits;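 active = compounds giving at least 50% protection of heart cells from peroxide-induced death in the single-dose screen, raw or plate-pattern-corrected value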;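 note: 0% = DMSO wells with peroxide and 100% = DMSO wells without peroxide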
A3G deaminase = inhibitors of human APOBEC3G DNA deaminase. Q9HC16. recombinant A3G, ssDNA deamination FAM/TAMRA fluorescence. inhibition, % at 20 µM. 330,000 compounds, 0.28% hits;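 active = inhibition of at least 40% at 20 µM, with no more than 30% in the related APOBEC3A deaminase screen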;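 note: plate controls were DMSO wells with A3G for no effect and wells lacking A3G enzyme for full effect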
Target sequence (Q9HC16 whole entry, looked up): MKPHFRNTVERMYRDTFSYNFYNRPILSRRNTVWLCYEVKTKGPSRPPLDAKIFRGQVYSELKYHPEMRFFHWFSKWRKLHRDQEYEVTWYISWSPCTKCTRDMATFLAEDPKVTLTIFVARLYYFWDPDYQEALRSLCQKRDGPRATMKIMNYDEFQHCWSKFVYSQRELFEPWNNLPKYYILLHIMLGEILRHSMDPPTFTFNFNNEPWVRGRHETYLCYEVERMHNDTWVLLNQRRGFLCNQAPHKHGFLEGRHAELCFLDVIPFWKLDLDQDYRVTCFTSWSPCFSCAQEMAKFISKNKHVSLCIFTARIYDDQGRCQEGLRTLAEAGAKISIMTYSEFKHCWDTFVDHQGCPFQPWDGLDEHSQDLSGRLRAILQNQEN
A3A deaminase = inhibitors of human APOBEC3A DNA deaminase; recombinant A3A, FAM/TAMRA ssDNA deamination fluorescence; P31941; AID 493011; 330,000 compounds, 0.41% hits; inhibition, % at 20 µM;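 active = at least 40% inhibition at 20 µM here, with at most 30% in a related deaminase screen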;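 note: plate controls were A3A with DMSO for no effect and wells lacking A3A enzyme for full effect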
Target sequence (P31941 whole entry, looked up): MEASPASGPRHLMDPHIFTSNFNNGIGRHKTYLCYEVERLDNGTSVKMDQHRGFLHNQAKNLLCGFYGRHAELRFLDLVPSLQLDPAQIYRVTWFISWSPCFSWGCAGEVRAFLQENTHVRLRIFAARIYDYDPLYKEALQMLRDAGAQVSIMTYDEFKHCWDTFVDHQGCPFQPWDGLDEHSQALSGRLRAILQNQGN
PfG6PD inh = PfG6PD (Plasmodium falciparum) enzyme inhibition. inhibition, % at 20 µM. PfGluPho enzyme, NADPH resazurin-diaphorase fluorescence. AID 504690. 350,000 compounds, 0.78% hits;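 active = inhibition reaching at least a set limit at 20 µM in the primary screen, cut at about 59% in these data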;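 note: 0% = DMSO wells with substrate and 100% = DMSO wells lacking glucose-6-phosphate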
H9c2 TAG inh = triacylglycerol accumulation inhibition | H9c2 cells, Nile Red lipid (TAG) fluorescence; cells loaded with 200 µM oleic acid | inhibition, % at 12.5 µM | 230,000 compounds, 0.66% hits;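 active = pattern-corrected inhibition of lipid staining of at least 50% with the nuclear-stain viability signal not falling by more than 50%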;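 note: 0% = DMSO wells and 100% = triacsin C control wells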
PfG6PD confirm = PfG6PD inhibition, single-dose confirmed; recombinant PfGluPho, NADPH-diaphorase-resazurin fluorescence; shares compounds with PfG6PD inh; 2,400 compounds, 34% hits; inhibition, % at 20 µM;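 active = inhibition of at least 50% at 20 µM in any single replicate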;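 note: 0% = DMSO with substrate and 100% = DMSO lacking glucose-6-phosphate substrate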
Diaph ctr 10uM = diaphorase inhibition or oxidation at 10 uM NADPH; shares compounds with PfG6PD inh; diaphorase-coupled resazurin reduction, fluorescence, NADPH 10 uM; inhibition, % at 20 µM; 820 compounds, 39% hits;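 active = average inhibition reaching 50% or more with the compound at 20 µM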;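 note: resorufin red fluorescence formed as diaphorase reduces resazurin using NADPH; 0% = DMSO with enzyme and 100% = DMSO without enzyme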
Diaph ctr 30uM = diaphorase inhibition or oxidation at 30 uM NADPH | shares compounds with PfG6PD inh | inhibition, % at 20 µM | 820 compounds, 29% hits | Diaphorase/resazurin coupled assay, resorufin fluorescence;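 active = inhibition averaging 50% or more, tested at 20 µM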;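 note: 0% = DMSO with enzyme and 100% = DMSO wells lacking diaphorase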
The depositor's hits bear a star.

Screening O=c1[nH]c(=O)c2[nH]c(=S)[nH]c2[nH]1 returned NadD block 5, H9c2 protect -2, PfG6PD inh 66*, H9c2 TAG inh 8 and PfG6PD confirm 28.
Screening CCN(Cc1ccccc1)C(=O)c1ccc2c(=O)n3c(nc2c1)CCC3 returned NadD block 1, H9c2 protect 8, A3G deaminase -12, A3A deaminase -2, PfG6PD inh -1 and H9c2 TAG inh 20.
Screening C=C(C)Cn1c(C)cc(C)c(S(=O)(=O)c2ccc(C)cc2)c1=O returned NadD block -6, H9c2 protect -8, A3G deaminase -3, A3A deaminase -1, PfG6PD inh 16 and H9c2 TAG inh -9.
`CC(=O)Nc1ccc(S(=O)(=O)Nc2ccc(S(=O)(=O)N3CCCC3)cc2)cc1` gave NadD block -3, H9c2 protect 8, A3G deaminase -4, A3A deaminase -2 and PfG6PD inh -34.
`CCc1ccc(NC(=O)c2c(Cl)nc(C)c(Cl)c2C)cc1` gave NadD block -5, H9c2 protect -7, A3G deaminase 0, A3A deaminase 0, PfG6PD inh 84* and PfG6PD confirm 47.
CCOc1cc(CNc2ccc(N3CCOCC3)cc2)cc(Br)c1OCC was read as NadD block 1, H9c2 protect -12, A3G deaminase -8, A3A deaminase -1 and PfG6PD inh 47.
`CCOc1cccc(-c2c(C(=O)N/N=C/c3sccc3C)nnn2-c2nonc2N)c1` gave NadD block 15, H9c2 protect 8, A3G deaminase -6, A3A deaminase -2, PfG6PD inh 87* and PfG6PD confirm 32.
`O=[N+]([O-])c1ccc(COc2cccc3cccnc23)cc1` gave NadD block 0, H9c2 protect 9, A3G deaminase 0, A3A deaminase 0 and PfG6PD inh 31.
`CN1CCN(C(=O)CCc2nc3ccccc3c(=O)[nH]2)CC1` gave NadD block 1, H9c2 protect 34, A3G deaminase -3, A3A deaminase 5, PfG6PD inh 7 and H9c2 TAG inh -4.
CC1(OC(=O)CCc2ccccc2)C(=O)C=C2C=C(c3ccc(C#N)cc3)N(C3CCCC3)C=C2C1=O (stereo unspecified) was read as NadD block 18, H9c2 protect 0, A3G deaminase -13, A3A deaminase -7, PfG6PD inh 61*, H9c2 TAG inh 5 and PfG6PD confirm 19.
Screening O=C(Nc1cccc(S(=O)(=O)Nc2ccccc2F)c1)c1ccco1 returned NadD block -5, H9c2 protect 4, A3G deaminase 0, A3A deaminase 0, PfG6PD inh 7 and H9c2 TAG inh -46.
`CN=c1scc(C)n1/N=C/c1ccc(O)c(O)c1O` gave NadD block 6, H9c2 protect -2, A3G deaminase 2, A3A deaminase 3, PfG6PD inh 88*, H9c2 TAG inh 7, PfG6PD confirm 78*, Diaph ctr 10uM 35 and Diaph ctr 30uM 39.
For Fc1ccc(NC(=S)Nc2cccc3cnccc23)cc1 the results were NadD block -2, H9c2 protect 6, A3G deaminase 16, A3A deaminase 2, PfG6PD inh 32 and H9c2 TAG inh -11.
O=C1Nc2ccccc2N(O)N1c1ccc(Cl)cc1 was read as NadD block 6, H9c2 protect 11, A3G deaminase -7, A3A deaminase -3, PfG6PD inh -9 and H9c2 TAG inh -6.
C=CCNC(=O)C(=O)Nc1cc2c3c(c1)CCC(=O)N3CCC2 was read as NadD block -5, H9c2 protect 6, A3G deaminase 5, A3A deaminase 0 and PfG6PD inh 3.
For Cc1n[nH]c(=S)n(/N=C/c2cccc([N+](=O)[O-])c2)c1=O the results were NadD block -4, H9c2 protect 5, A3G deaminase -4, A3A deaminase 1, PfG6PD inh -7 and H9c2 TAG inh -6.
C=CCc1cccc(/C=N/NC(=O)c2ccccc2Br)c1O was read as NadD block 7, H9c2 protect 51*, A3G deaminase -3, A3A deaminase -2, PfG6PD inh 75*, H9c2 TAG inh 13 and PfG6PD confirm 27.
O=C(Nc1cc2c(cc1Br)OCCCO2)c1cccnc1 was read as NadD block -1, H9c2 protect -1, A3G deaminase -2, A3A deaminase -2, PfG6PD inh 18 and H9c2 TAG inh 7.
Screening COc1ccccc1/C=N/NC(=O)CC(=O)NCc1ccccc1 returned NadD block 3, H9c2 protect 2, A3G deaminase -3, A3A deaminase 0, PfG6PD inh 105*, H9c2 TAG inh 0, PfG6PD confirm 86*, Diaph ctr 10uM 93* and Diaph ctr 30uM 82*.
O=C(COc1cccc(F)c1)Nc1nc(-c2ccccn2)cs1 was read as NadD block 4, H9c2 protect 59*, PfG6PD inh 62*, H9c2 TAG inh -5 and PfG6PD confirm 6.
For CCCCNC(=O)CCCCC(=O)N/N=C/c1cccc(Cl)c1 the results were NadD block -3, H9c2 protect -4, A3G deaminase -6, A3A deaminase -1, PfG6PD inh 65* and PfG6PD confirm 11.
For Cc1[nH]c2ccccc2c1/C=N/Nc1nncn1N the results were NadD block 5, H9c2 protect -4, A3G deaminase -6, A3A deaminase -3, PfG6PD inh 69*, H9c2 TAG inh 6, PfG6PD confirm 60*, Diaph ctr 10uM 36 and Diaph ctr 30uM 23.
`O=C(/C=C/Nc1ccc(S(=O)(=O)Nc2ncccn2)cc1)c1ccc2ccccc2c1` gave NadD block 14, H9c2 protect -6, A3G deaminase -5, A3A deaminase -1, PfG6PD inh 1 and H9c2 TAG inh -5.
NC(=S)NN=Cc1c[nH]c2nccnc12 was read as NadD block 3, H9c2 protect -2, PfG6PD inh 76*, H9c2 TAG inh -1 and PfG6PD confirm 17.
For CC(=O)Nc1cccc(NC(=O)c2ccc3[nH]c(C)c(C)c3c2)c1 the results were NadD block -9, H9c2 protect -4, A3G deaminase -10, A3A deaminase -3, PfG6PD inh 78* and PfG6PD confirm 32.
